FadD28 FP inh = M. tuberculosis FadD28 bisubstrate binding inhibition; FadD28 bisubstrate probe binding, fluorescence polarization; inhibition, % at 12.5 µM; 360,000 tested, 0.22% active; AID 588549; in the data active = inhibition above about 8.5%, passing the limit was not always enough; inconclusive = no clear call, values can overlap the other calls
RecA intein inh = Mtb RecA intein splicing inhibition; P9WHJ3; 290,000 tested, 0.75% active; cell-free RecA intein splicing, fluorescence; inhibition, % (no concentration beside the values); in the data active = inhibition above about 30%; inconclusive = no clear call, values can overlap the other calls;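 note: 0% = vehicle wells and 100% = reference inhibitor control wells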
Yp Topo-I inh = inhibitors of Yersinia pestis topoisomerase I; Y. pestis Topo-I cleavage product accumulation, plate reader; activity, % at 10 µM; AID 504884; 360,000 tested, 0.064% active; in the data active = activity above about 50%, passing the limit was not always enough; inconclusive = no clear call, values can overlap the other calls
UGM FP inh = blocks M. tuberculosis UGM enzyme | purified UGM, fluorescence polarization probe displacement | inhibition, % at 10 µM | 320,000 tested, 0.06% active | AID 504406; in the data active = inhibition above about 10%, passing the limit was not always enough; inconclusive = no clear call, values can overlap the other calls
Mtb BioA inh = inhibitors of Mycobacterium tuberculosis BioA enzyme; purified M. tuberculosis BioA enzyme, plate reader; inhibition, % at 9.99 µM; 360,000 tested, 0.096% active; in the data active = inhibition above about 40%; inconclusive = no clear call, values can overlap the other calls
Rv3671c protease = Rv3671c (M. tuberculosis) protease inhibition; inhibition, % at 5.96 µM; 320,000 tested, 0.048% active; P9WHR9; in the data active = inhibition above about 38%;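 note: extracellular domain of Rv3671c used as enzyme; 0% = enzyme with DMSO and 100% = no enzyme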
Target sequence (P9WHR9 whole entry, looked up, the tested form may be a part): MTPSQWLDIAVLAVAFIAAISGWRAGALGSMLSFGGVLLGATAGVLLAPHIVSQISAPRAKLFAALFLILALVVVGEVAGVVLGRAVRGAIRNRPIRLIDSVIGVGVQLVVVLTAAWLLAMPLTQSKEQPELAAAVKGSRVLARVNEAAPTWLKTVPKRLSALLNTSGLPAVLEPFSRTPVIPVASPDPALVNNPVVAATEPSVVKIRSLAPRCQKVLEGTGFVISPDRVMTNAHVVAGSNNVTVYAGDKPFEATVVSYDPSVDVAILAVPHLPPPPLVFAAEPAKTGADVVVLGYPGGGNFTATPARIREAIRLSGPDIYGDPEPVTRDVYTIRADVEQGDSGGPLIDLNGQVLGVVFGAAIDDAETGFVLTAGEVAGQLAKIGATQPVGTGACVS
Starred values were filed as active, the others as inactive; ? = inconclusive; . = no result given. Rows were chosen to be rich in hits. Some 0.82% of all compounds tested hit in one or more screens of this group.

SMILES | FadD28 FP inh | RecA intein inh | Yp Topo-I inh | UGM FP inh | Mtb BioA inh | Rv3671c protease
COc1cccc2c1C(=O)c1c(O)c3c(c(O)c1C2=O)C[C@@](O)(C(=O)CO)C[C@@H]3OC1CC(N)C(O)C(C)O1 (some centres undefined) | 52.8* | . | -41.3 | . | . | .
O=C(NCc1ccc(OC(F)(F)F)cc1)c1cccc2c1C(=O)c1ccc(N3CCCC3)cc1S2(=O)=O | -0.1 | . | -3.5 | 4.2 | -0.2 | -2.6
O=C(COc1ccc2c(-c3ccccc3)cc(=O)oc2c1)NCc1ccccn1 | -3.4 | 3.3 | 3.9 | 1.5 | 4.1 | -11.3
COc1cc2ccccc2cc1C(=O)N/N=C/c1cccnc1 | -1.7 | 0.5 | 0.9 | 0.1 | 71.6* | -3.5
CCn1c(N)c(C(=O)NCC2CCCO2)sc1=S (centres undefined) | -2.2 | -2.6 | 0.7 | -1.9 | 0.2 | 1.2
OCC[n+]1c2ccccc2nc2ccc(N3CCOCC3)cc21 | -1.4 | 31.0* | -3.4 | 1.8 | -0.9 | -16.4
Nc1ccc2c(c1)-c1ccccc1S(=O)(=O)N2 | 25.4* | -18.4 | -25.5 | 1.0 | . | -1.6
CC(=O)c1ccc(NC(=O)Nc2ccc(NS(=O)(=O)c3ccc(C)cc3)cc2)cc1 | 11.2* | 11.4 | -12.4 | 4.7 | . | -105.7
C[C@@H]1CCCCO[C@H](CN(C)C(=O)Nc2ccc(C(F)(F)F)cc2)[C@@H](C)CN([C@@H](C)CO)C(=O)c2cc(NS(=O)(=O)c3ccc(Cl)cc3)ccc2O1 | . | . | . | . | 0.1 | .
Cc1ccc(S(=O)(=O)Nc2ccc3c(c2)CC(=O)N([C@@H](C)CO)C[C@@H](C)[C@@H](CN(C)S(=O)(=O)c2ccc(C)cc2)O3)cc1 | . | . | . | . | 0.6 | .
Cc1cc2nc3s/c(=C/c4ccc(-c5ccccc5C(=O)O)o4)c(=O)n3c2cc1C | 0.6 | 0.5 | -4.0 | 0.5 | 2.4 | -5.4
CCC(=O)Nc1ccc2c(c1)OC[C@H](C)N(C(=O)c1ccc(F)cc1)C[C@@H](C)[C@@H](OC)CN(C)C2=O | . | . | . | . | -0.8 | .
CCN(c1ccc(NC(=O)CSc2ccc3c(c2)OCCO3)cc1)C(C)C | 47.2* | . | 28.6 | -4.8 | -0.8 | 2.5
Cc1ccc(OC(=O)CCC(=O)Oc2ccc(C)cc2C)c(C)c1 | -2.8 | . | 60.1* | . | -1.3 | .
CCCCn1nc(-c2ccccc2)c2nc3ccccc3nc21 | . | -140.7 | . | 29.2* | . | -7.5
CC(=O)Nc1ccc(S(=O)(=O)/N=C2/NC(=O)/C(=C\c3ccco3)S2)cc1 | 3.4 | 1.5 | -1.5 | -0.6 | . | -7.6
O=C1c2ccccc2-c2c1nc1c([n+]2[O-])CCCC1 | -2.8 | 36.5* | -0.6 | 2.1 | . | -1.8
C[C@H]1CN([C@@H](C)CO)C(=O)Cc2cc(NC(=O)Nc3ccc(F)cc3)ccc2O[C@@H]1CN(C)Cc1ccncc1 | . | . | . | . | -1.3 | .
COc1ccc(CNc2ncnc3c2[nH]c2cc(OC)c(OC)cc23)cc1 | 10.4* | -1.1 | -24.4 | 0.7 | -0.7 | 16.2
COc1cc(/C=C2\SC(=O)N(CC(=O)Nc3cccc(C)c3)C2=O)cc([N+](=O)[O-])c1O | 30.7* | . | -12.3 | . | . | .
CCOC(=O)CC1=NN(c2ccccc2)C(=O)C1 | -1.6 | 65.9* | -13.1 | -2.1 | . | -18.6
C[C@H]1CCCCO[C@H](CN(C)Cc2ccc(Cl)c(Cl)c2)[C@@H](C)CN([C@@H](C)CO)C(=O)c2cc(NC(=O)NC3CCCCC3)ccc2O1 | . | . | . | . | -1.6 | .
Cc1noc(C)c1S(=O)(=O)Nc1ccc2c(c1)C(=O)N([C@H](C)CO)C[C@@H](C)[C@H](CN(C)C(=O)Nc1ccccc1)O2 | . | . | . | . | -2.4 | .
CCCCn1c(C)cc(C)c(S(=O)(=O)c2ccccc2C)c1=O | -2.1 | 16.5 | 58.8* | -1.7 | 0.4 | 0.8
CCCCCNC(=O)c1ccc2c(=O)[nH]c3c(C(=O)NCC4CCCO4)sc(=S)n3c2c1 (centres undefined) | 17.0* | . | 13.5 | 0.2 | 1.3 | 0.1
SMILES | FadD28 FP inh | RecA intein inh | Yp Topo-I inh | UGM FP inh | Mtb BioA inh | Rv3671c protease
O=C1NC(=Nc2ccccc2Cl)S/C1=C\c1cc([N+](=O)[O-])ccc1O | 30.1* | 6.8 | 2.1 | -2.3 | 3.2 | 22.1
COc1ccc(C(=O)OCC#CCSc2nnc(-c3cccc4ccccc34)o2)cc1 | -4.6 | . | 29.5 | -3.3 | -1.2 | -6.0
O=C1O[C@@H](c2ccccc2)[C@@H](c2ccccc2)N2[C@@H](c3ccc(O)cc3)[C@]3(C(=O)Nc4ccc(C#CC5(O)CCCCCC5)cc43)[C@@H](C(=O)N3CCN(c4ncccn4)CC3)[C@H]12 | . | . | . | . | 0.6 | .
COc1cc(/C=C(\C#N)C(=O)NC2CCCCC2C)ccc1OS(=O)(=O)c1ccc(C)cc1 (centres undefined) | -0.1 | 55.5* | 17.1 | -2.4 | 0.2 | -53.4
CCCCCCCCCCCCCCCC(O)C(N)CO (centres undefined) | 48.7* | 13.5 | 2.6 | -1.1 | -2.0 | 9.7
C[C@H](CO)N1C[C@H](C)[C@@H](CN(C)C)OCCCC[C@H](C)Oc2ccc(NC(=O)NC3CCCCC3)cc2C1=O | . | . | . | . | -3.3 | .
CC1=C(C(=O)NC2CC(C)(C)Cc3c2cnn3-c2cccc(F)c2)OCCO1 (centres undefined) | -0.7 | 4.1 | 16.0 | -2.5 | 58.4* | 5.2
O=C(NC1CCCCC1)c1ccc(S(=O)(=O)c2ccccc2Cl)c([N+](=O)[O-])c1 | . | -1.5 | . | -1.3 | . | -6.4
O=C1c2cc(CO)cc(O)c2C(=O)c2c(O[C@@H]3OC(CO)[C@@H](O)[C@@H](O)[C@@H]3O)cccc21 (some centres undefined) | 0.8 | 3.4 | -1.8 | -0.2 | -1.0 | -6.6
CCOC(=O)CNc1ccc2c(c1)OCO2 | 0.4 | -3.6 | -6.3 | 11.7* | -6.1 | 6.4
N#CC(C#N)=C(N)/C(C#N)=C/c1cc(O)c(O)c(O)c1 | 12.7* | . | -8.9 | -0.8 | 2.3 | 4.0
C[C@H](CO)N1C[C@H](C)[C@@H](CN(C)Cc2ccc(Oc3ccccc3)cc2)Oc2c(NS(=O)(=O)c3cccs3)cccc2C1=O | . | . | . | . | 5.0 | .
c1ccc(C2[C@H]3CN(Cc4cccnc4)[C@H](c4ccccc4)C34CC2(c2ccccc2)C4)cc1 (some centres undefined) | -3.5 | 9.9 | 2.6 | 0.2 | -0.6 | -3.2
COc1ccc(N(CC(=O)N/N=C/c2ccc(-c3ccc([N+](=O)[O-])cc3)o2)S(=O)(=O)c2ccc(C)cc2)cc1 | -3.1 | -11.4 | 0.1 | 14.0* | -3.9 | 0.8
Cc1nn(C(=O)c2cccnc2)c(C)c1Sc1ccc(Br)cc1 | -7.7 | 43.8* | 19.2 | -0.9 | 0.9 | 0.7
O=C(O)C(c1ccccc1)N1C(=O)/C(=C\c2ccc(-c3ccc(Br)cc3)o2)SC1=S (centres undefined) | 27.5* | 20.2 | -11.2 | . | 17.5 | .
CCn1c(C)cc(/C=C2/NC(=O)N(CC(=O)Nc3cccc(C)c3)C2=O)c1C | 0.2 | -6.8 | -4.8 | 2.0 | -1.2 | 9.3
C[C@@H]1CN([C@@H](C)CO)C(=O)c2cccc(N(C)C)c2O[C@H]1CN(C)Cc1ccc(-c2ccccc2)cc1 | . | . | . | . | -0.1 | .
COC(=O)c1ccc(OC(=O)c2cccs2)cc1 | 1.5 | 26.0 | 0.7 | -0.7 | . | -2.2
O=C(NCc1ccc(OC(F)(F)F)cc1)c1cccc2c1C(=O)c1ccc(N3CCCCC3)cc1S2(=O)=O | 4.6 | . | -2.2 | 19.9* | -2.6 | -9.0
N#CC1=C(N)Oc2ccc3ccc(O)cc3c2C1c1ccsc1 (centres undefined) | 15.4* | 18.1 | -4.6 | . | . | .
O=C(O)c1c(C(=O)O)c(-c2ccc(Br)cc2)n2c1CSC2 | 12.6* | -1.3 | 0.1 | -3.5 | 0.4 | -5.6
